Compound activity as filed in PubChem.
Compounds with a hit are over-represented: about 4.2% of the library has one in this group of screens.
DAX1 StAR inh: blocks DAX1 repression of SF-1 activated StAR promoter; HEK293T StAR-luciferase reporter, SF-1/DAX-1 repression relief; inhibition, % at 6.8 µM; 1.1% of 370,000 active; AID 652010;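 active = inhibition above the mean over all tested compounds plus 3 SD, cut at about 3.6% in these data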;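 also: 0% = DAX-1 cells with DMSO and 100% = cells lacking DAX-1 with DMSO; higher inhibition means more luminescence from relief of DAX-1 repression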
ssDAF-12 act: activators of S. stercoralis DAF-12 nuclear receptor | HEK293 ssDAF-12/GRIP1 lit1-tk-luc reporter, luminescence; % of 3 µM dafachronic acid response | activation, % at 6.8 µM | 1% of 370,000 active | AID 652126;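 active = activation above the mean over all tested compounds plus 3 SD, cut at about 0.9% in these data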;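 also: 0% = DMSO-only wells and 100% = 3 µM delta7-dafachronic acid wells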
esBAF inh: inhibitors of esBAF chromatin remodeling in mouse ES cells | Bmi1-luciferase knock-in reporter, 24 h; 100% = twice the neutral-well signal | reporter increase, % at 12.5 µM | 2% of 350,000 active | AID 602393; in the data active = activation above about 40%; inconclusive = no clear call, values can overlap the other calls;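 also: 0% = median of the plate's neutral control wells and 100% = double that signal; a rise in the Bmi1 reporter signal indicates esBAF inhibition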
hcDAF12 agonist: activates DAF-12 receptor from parasite H. contortus. HEK293 hcDAF-12 lit1-tk-luc reporter, luminescence; 0% DMSO, 100% Δ7-dafachronic acid. activation, % at 6.8 µM. 1.4% of 370,000 active. AID 652067;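 active = activation above the mean of all tested compounds plus 3 SD, cut at about 5.5% in these data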;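 also: 100% = response to 3 µM Δ7-dafachronic acid high control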
hgDAF-12 ag: agonists of H. glycines DAF-12 nuclear receptor | activation, % at 6.8 µM | HEK293 GAL4-hgDAF12 UAS-luciferase reporter, agonist luminescence; normalized to butyrate control | AID 687014 | 1.8% of 370,000 active;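 active = activation above a cutoff set at the mean of all screened compounds plus 3 SD, cut at about 10% in these data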;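 also: 0% = DMSO wells and 100% = sodium butyrate wells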
Wnt act: activates Wnt/beta-catenin signaling in a reporter cell assay; activator, plate reader; activation, % at 9.35 µM; 1.2% of 300,000 active; in the data active = activation above about 30%, passing the limit was not always enough; inconclusive = no clear call, values can overlap the other calls;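 also: 0% = neutral control wells and 100% = positive control wells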
* hit, by the source's call; ? = inconclusive; / = no result shown.

SMILES	DAX1 StAR inh	ssDAF-12 act	esBAF inh	hcDAF12 agonist	hgDAF-12 ag	Wnt act
CC(C)NC(=O)Nc1ccc2c(c1)C(=O)N([C@@H](C)CO)C[C@H](C)[C@H](CN(C)C)O2	/	/	-0.9	/	/	/
CCCN1CCC(=O)N([C@H](CSc2ccc(Br)cc2)c2ccccc2)CC1	0.1	-0.8	51.2*	-0.7	4.3	20.4
C[C@H](CO)N1C[C@H](C)[C@@H](CN(C)C(=O)C2CC2)Oc2cc(C#C[C@@H](C)O)ccc2S1(=O)=O	/	/	-11.9	/	/	/
COc1ccc(CN(C(=O)c2ccco2)c2ccc(Br)cc2)cc1OC	-0.7	-1.3	0.0	-2.0	1.2	-3.5
CC(=O)N(C)C[C@@H]1Oc2cc(C#Cc3ccccc3)ccc2S(=O)(=O)N([C@@H](C)CO)C[C@@H]1C	/	/	3.6	/	/	/
CCN(CC)C(=O)c1ccc(COc2ccc(Cl)c(C)c2)o1	-0.9	-1.7	77.5*	-2.7	1.8	1.2
O=C(N/N=C\c1cn[nH]c1-c1ccccc1)c1cccs1	2.1	0.0	/	1.6	12.5*	2.7
CSc1ccc(CN(C)C(=O)c2cc(=O)c3ccccc3o2)cc1	-0.2	-0.8	9.2	-1.8	2.0	-0.3
COc1ccc(N/C=C\C(=O)c2ccc3ccccc3c2)cc1	0.0	-0.9	42.6*	0.1	1.5	9.9
Cc1csc(NC(=O)c2ccc3c(=O)n4c(nc3c2)CCCCC4)n1	2.2	-0.3	/	2.1	10.4	10.2
CCCCN1CC(O)=C(c2nc3ccccc3[nH]2)C1=N	1.1	-0.7	58.5*	1.9	5.4	22.4
COc1ccc(/C=C/C(=O)c2ccccc2)cc1Cn1nnc2ccccc21	-0.9	-1.9	/	-5.8	-2.1	43.5*
C[C@H]1CN([C@@H](C)CO)S(=O)(=O)c2ccc(-c3ccncc3)cc2O[C@@H]1CN(C)Cc1cccnc1	/	/	2.5	/	/	/
O=C(Nc1ccccc1)[C@@H]1[C@@H](CO)[C@@H]2Cn3c(cccc3=O)[C@@H]2N1Cc1ccccc1Cl	/	/	8.8	/	/	/
C[C@H](NC(=O)c1ccco1)C(=O)Nc1nnc(SCc2ccccc2)s1	3.7*	-0.6	-3.7	0.9	1.3	0.8
CCN(CC)S(=O)(=O)c1cc(C(=O)NC2CCCCC2)ccc1C	2.0	-0.2	11.9	2.8	11.0*	22.7
C[C@H](CO)N1C[C@H](C)[C@@H](CN(C)C)Oc2cc(C#CC3CC3)ccc2S1(=O)=O	/	/	-1.0	/	/	/
CC(C)CC#Cc1cnc2c(c1)C(=O)N([C@H](C)CO)C[C@H](C)[C@H](CN(C)S(C)(=O)=O)O2	/	/	5.1	/	/	/
CCCCn1c(=O)c(CCC(=O)OCC(=O)Nc2cccc3ccccc23)nc2ccccc21	-0.3	1.6*	/	1.5	-1.6	-1.9
O=C(C[C@H]1CC[C@@H](NS(=O)(=O)c2ccccc2)[C@@H](CO)O1)N1CCc2ccccc2C1	/	/	1.6	/	/	/
COc1cccc(CC(=O)Nc2ccc3c(c2)c(=O)n(C)n3-c2ccc(C(C)(C)C)cc2)c1	-0.2	4.1*	3.0	-0.9	0.1	-5.1
Cc1ccc(S(=O)(=O)NCC[C@H]2CC[C@@H](NC(=O)c3cccc(F)c3)[C@@H](CO)O2)cc1	/	/	1.9	/	/	/
CCCC#Cc1ccc2c(c1)O[C@@H](CN(C)C(C)=O)[C@H](C)CN([C@@H](C)CO)S2(=O)=O	/	/	3.9	/	/	/
COc1cccc2cc(CC(=O)c3ccc(C)cc3C)c(=O)oc12	-0.1	-1.2	87.4*	1.7	6.1	14.2
C=C(c1ccccc1)c1ccc(N(C)C)cc1	0.4	-1.1	20.5	-1.2	1.9	3.8
SMILES	DAX1 StAR inh	ssDAF-12 act	esBAF inh	hcDAF12 agonist	hgDAF-12 ag	Wnt act
O=c1c2cccc(Cl)c2nc2n1Cc1ccccc1-2	0.2	0.0	/	0.2	1.0	39.1*
CCOc1ccccc1C(=O)N[C@H](C(=O)Nc1nc2c(s1)CCCC2)C(C)C	-0.1	4.1*	/	2.9	5.8	-0.9
COc1ccc(OCCC(=O)Nc2nccs2)cc1	0.2	-1.0	/	-0.6	-0.2	2.1
CCCNC(=O)Nc1ccc2c(c1)C(=O)N(C)C[C@H](OC)[C@@H](C)CN(CCC)[C@H](C)CO2	/	/	1.8	/	/	/
Cc1cc(C)n2c(Br)c(CSc3nc4ccccc4s3)nc2n1	0.7	-1.1	48.4*	4.0	6.9	/
COc1ccc(C(=O)N2CCn3c2nc2ccccc23)cc1	0.4	-1.6	?	1.1	4.0	23.3
O=C(C[C@@H]1CC[C@H]2[C@@H](COC[C@@H](O)CN2C(=O)c2ccncc2)O1)NCc1ccc(-c2ccccc2)cc1	/	/	3.2	/	/	/
